Data taken from PubChem BioAssay (NCI).
Where “and” joins values, the source holds several entries; their conditions need not be identical. Equal entries are not always repeated. Compounds without any hit were thinned out: in the full panel of roughly 83,000, 20% have a hit.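 Note: values are percent growth. 100 is the growth of untreated cells, values between 100 and 0 indicate rising inhibition; between -100 and 0 indicates cell death.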 A number with no mark means an inactive call. Calls of active or inactive are those of the source. How the source made its calls: active means growth percent below 10; inactive means the rest.

Tested on: MDA-MB-468 breast
Assay: NCI-60 one-dose screen, 48 h (100 = growth as untreated, 0 = no growth, -100 = all killed)
Details: 10 µM unless noted

Compound: CCSc1nnc2n(Cc3ccccc3)c(=O)c3c(C)c(C(N)=O)sc3n12
- growth: 101%

Compound: COc1ccc(-c2cc(-c3ccc(Cl)cc3)c(C#N)c(=O)n2Cc2ccc(C(=O)O)cc2)cc1
- growth: 73.7%

Compound: O=c1ccc2nc(-c3ccccc3)nn(-c3ccccn3)c-2c1
- growth: -65.2% (active)

Compound: O=C(N/N=C1\c2ccccc2-c2cccc(C(=O)O)c21)c1ccc(O)cc1
- growth: 90.8%

Compound: COc1ccc(OC)c(Nc2nc3nonc3nc2Nc2cc(OC)ccc2OC)c1
- growth: 63.1%

Compound: CC(=O)N1N=C(C2C(=O)N(C)C(=O)N(C)C2=O)CC1c1ccccc1C(=O)O (centres undefined)
- growth: 114%

Compound: COc1cc2ncnc(-n3ncc4cc(NC(=O)Nc5ccc(Cl)c(C)c5)ccc43)c2cc1OC
- growth: 93.6%

Compound: CN1C(=O)/C(=C/c2ccc(C(=O)Nc3ncc(Cc4ccc(F)cc4)s3)cc2)SC1=S
- growth: 25.2%

Compound: FC(F)(F)c1cc(Br)cc(-c2cc(-c3ccc4c(c3)OCCO4)[nH]n2)c1
- growth: 40.6%

Compound: COc1cc(-c2nnc(-c3nc(-c4cc(OC)c(OC)c(OC)c4)n4ccccc34)o2)ccc1N
- growth: 97.7%

Compound: Cc1cc(C)c(CC(=O)O)c(C)c1
- growth: 111%

Compound: Cc1ccc2cccc(Oc3ccc(Nc4ncnc5onc(-c6ccccc6)c45)cc3)c2n1
- growth: 86.8%

Compound: COc1cc([C@H]2OC[C@H]3[C@@H]2CO[C@@H]3c2ccc(O)c(OC)c2)ccc1O
- growth: 100%

Compound: O=S(=O)(O)c1ccc(N=Nc2ccc(N=Nc3cccc4ccccc34)c(S(=O)(=O)O)c2)cc1
- growth: 89.8%

Compound: Cc1c(Cl)cccc1NCN1C(=O)c2ccccc2C1=O
- growth: 98.4%

Compound: N=C(N)c1ccc(-c2ccc(-c3cccs3)s2)cc1F
- growth: -77.4% (active)

Compound: CCOc1ccccc1-c1cc(-c2cccs2)c(C#N)c(=O)[nH]1
- growth: 2.06% (active)

Compound: COc1ccccc1N1CCN(C2=CC(=O)C(C)=C(C)C2=O)CC1
- growth: 85.8%

Compound: N#C/C(=C\c1ccc2c(c1)OCO2)n1nnc2ccccc21
- growth: -1.9% (active)

Compound: COc1ccc(-c2nnc(N3CCN(C(=O)CN4CCN(c5ccc(OC)cc5)CC4)CC3)nc2-c2ccc(OC)cc2)cc1
- growth: -54.8% (active)

Compound: COc1ccc(-c2cc(-c3ccc(Cl)cc3)nc3nc(N)nn23)cc1
- growth: 78.5%

Compound: CSc1ccc(N=C=C(c2ccccc2)c2ccccc2)cc1
- growth: 97.1%

Compound: O=C(N/N=C/c1ccc(F)cc1)c1ccccc1Nc1cccc(C(F)(F)F)c1
- growth: 83.9%

Compound: O=C(/C=C/c1cccs1)c1ccc(Cl)nc1
- growth: 103%

Compound: CC1(C)CC(=O)C2=C(C1)C(c1ccc(Cl)cc1)n1ncc(C#N)c1N2 (centres undefined)
- growth: 105%

Compound: CN(c1ncccc1CNc1nc(Nc2ccc3c(c2)CC(=O)N3)ncc1C(F)(F)F)S(C)(=O)=O
- growth: -44.5% (active)

Compound: CCCCCCCCOc1ccc(/C=N/Nc2cc(C)nc3ccc(Cl)cc23)cc1
- growth: -49.9% (active)

Compound: Oc1ccc(CSc2nnc(-c3ccccc3)o2)c2cccnc12
- growth: 22.9%

Compound: O=c1oc2ccccc2cc1C1=NN=C(SCc2ccccc2)SC1
- growth: 118%

Compound: O=C(O)CCCN1C(=O)NC2(C1=O)c1ccccc1-c1ccccc12
- growth: 98.2%

Compound: O=C(/C=C/C12c3ccccc3C(c3ccccc31)C1C(=O)N(c3ccccc3)C(=O)C12)c1ccc(Cl)cc1 (centres undefined)
- growth: 3.08% (active)

Compound: CCCCn1c(=O)c2c(nc(NCCc3ccc(O)c(O)c3)n2CCC)n(CCCC)c1=O
- growth: 82.2%

Compound: COc1ccc2c(c1)N(CCO)C1=C(C(=O)OC1)C2c1cccc(F)c1 (centres undefined)
- growth: 7.89% (active)

Compound: COc1cc2nc(Cl)nc(Nc3ccc(S(=O)(=O)Nc4nccs4)cc3)c2cc1OC
- growth: 102%

Compound: C=CC(=O)Nc1ccc(Nc2nccc(-c3ccc(N4CCCC4)c(C#N)c3)n2)cc1
- growth: -9.73% (active)

Compound: COc1ccc(/C=C/C(=O)CCC(=O)O)cc1OC
- growth: 113%

Compound: C=C1C(=O)O[C@H]2[C@H]1CC/C(COC(=O)c1cc3cc(OC)ccc3[nH]1)=C\CC[C@@]1(C)O[C@@H]21
- growth: -76.3% (active)

Compound: COc1cc2c(c(OC)c1OC)CCC(c1cccc(C(=O)Nc3ccc(C#N)cc3)c1)O2 (centres undefined)
- growth: 46.4%

Compound: COc1cccc(C2C(C#N)=C(N)Oc3cc(OCCCCCC[P+](c4ccccc4)(c4ccccc4)c4ccccc4)ccc32)c1 (centres undefined)
- growth: -64.3% (active)

Compound: NC(CSC(c1ccccc1)(c1ccccc1)c1ccc2c(c1)OCO2)C(=O)O (centres undefined)
- growth: -56.6% (active)

Compound: O=[N+]([O-])c1ccc(S(=O)Cc2ccccc2)c([N+](=O)[O-])c1 (centres undefined)
- growth: -56% (active) and -64.1% (active)

Compound: C=C(C)[C@@H]1CC[C@]2(C(=O)NCC(=O)OC)CC[C@]3(C)[C@H](CC[C@@H]4[C@@]5(C)Cc6c([nH]c7ccccc67)C(C)(C)[C@@H]5CC[C@]43C)[C@@H]12
- growth: 55.1%

Compound: C=C1C(=O)O[C@H]2[C@H]1CC/C(C(=O)NCCOCCOCC(=O)Nc1ccc(OC)c(C(N)=O)c1O)=C\CC[C@@]1(C)O[C@@H]21
- growth: 77.8%

Compound: CCn1c(SCC(=O)Nc2cccc(C(=O)/C=C/c3ccc(C)cc3)c2)nc2ccccc2c1=O
- growth: 58.7%

Compound: O=C1NC(=S)S/C1=C\c1cccc([N+](=O)[O-])c1
- growth: 106%

Compound: COC(=O)c1ccc2c(c1)NC(=O)[C@@H]1CCCN21
- growth: 109%

Compound: COc1cc(-c2nn(C(C)(C)C)cc2-c2ccnc(NCCCNS(=O)(=O)c3ccc(C)cc3)n2)ccc1Cl
- growth: 79%

Compound: O=C(CCCCCCCn1cc(-c2cccnc2)nn1)Nc1ccccc1-c1ccccc1
- growth: 48.2%

Compound: Cn1c(=O)cc2c3c(c(NCCCO)ccc31)C(=O)c1ccccc1-2
- growth: 39.8%
